The text below walks through data of the antibiotic and cytotoxicity screens of Wong et al. (2023).

About 500 (1.3%) of roughly 39,000 compounds were called active. This is one part of a sample in which actives are shown more often than they occur.

In the assay the test system is S. aureus RN4220. Put plainly: growth inhibition call (relative growth <= 0.2). Particulars: 50 µM.
Consider `C[C@@H]1CN([C@H](C)CO)C(=O)Cc2cc(NC(=O)Nc3ccc(C(F)(F)F)cc3)ccc2O[C@@H]1CN(C)Cc1ccc(-c2ccccc2)cc1`, for which the growth inhibition call was “inactive”. With `Cc1noc(C)c1NC(=O)Nc1ccc2c(c1)C(=O)N([C@H](C)CO)C[C@@H](C)[C@H](CN(C)C(=O)Nc1cccc3ccccc13)O2`, the growth inhibition call was “inactive”. On to `CO[C@H](CN(C)C(=O)C1CCOCC1)[C@@H](C)CN(C(=O)Nc1ccc(C(F)(F)F)cc1)[C@@H](C)CO`, for which the growth inhibition call was “active”.

For `C[C@H](CO)N1C[C@H](C)[C@@H](CN(C)Cc2ccc3c(c2)OCO3)Oc2c(NS(=O)(=O)c3cn(C)cn3)cccc2C1=O`, the growth inhibition call was “inactive”. With `CC(C)(C)NCCCCOc1ccc(Cl)cc1C(C)(C)C`, the growth inhibition call is “inactive”. For the compound `COCCOC(=O)N1C(=O)[C@@]2(c3cc(C#CCC(C(=O)OC)C(=O)OC)ccc31)[C@H](c1ccc(OCCO)cc1)N1[C@H](c3ccccc3)[C@H](c3ccccc3)OC(=O)[C@H]1[C@@H]2C(=O)N1CCCCCCC1`, the growth inhibition call is “inactive”. The result for `COc1c(C)cc(-c2cc3c(c(CCc4ccccc4)n2)[Si](C(C)C)(C(C)C)O[C@H]3c2ccccc2)cc1C` reads “active”; that for `C[C@H](CO)N1C[C@H](C)[C@@H](CN(C)C(=O)NC2CCCC2)Oc2cc(Br)ccc2S1(=O)=O`, “inactive”; that for `COc1ccc(S(=O)(=O)Nc2ccc3c(c2)C(=O)N([C@@H](C)CO)C[C@H](C)[C@@H](CN(C)S(C)(=O)=O)OCCCC[C@@H](C)O3)cc1`, “inactive”. With `COc1ccc(S(=O)(=O)N(C)C[C@@H]2Oc3ccc(NC(=O)c4ccncc4)cc3C(=O)N([C@H](C)CO)C[C@@H]2C)cc1`, the growth inhibition call is “inactive”. As to `CS(=O)(=O)CCNCc1ccc(-c2ccc3ncnc(Nc4ccc(OCc5cccc(F)c5)c(Cl)c4)c3c2)o1` [listing 2 of 2 here], the growth inhibition call was “inactive”.

Turning to `CS(=O)(=O)CCNCc1ccc(-c2ccc3ncnc(Nc4ccc(OCc5cccc(F)c5)c(Cl)c4)c3c2)o1` [listing 1 of 2 here], the growth inhibition call is “inactive”. As for `COc1ccc(-c2ccc3cc(C(=O)O)ccc3c2)cc1C12CC3CC(CC(C3)C1)C2`, the growth inhibition call was “inactive”. The result for `O=C(O)CN(CCc1ccccc1)CC(=O)O` reads “inactive”; that for `CO[C@H](CN(C)C(=O)c1ccccc1F)[C@@H](C)CN([C@@H](C)CO)S(=O)(=O)c1ccc(Cl)cc1`, “inactive”; that for `CCC(C)C1OC2(C=CC1C)CC1CC(CC=C(C)C(OC3CC(OC)C(OC4CC(OC)C(NC(C)=O)C(C)O4)C(C)O3)C(C)C=CC=C3COC4C(O)C(C)=CC(C(=O)O1)C34O)O2` (centres undefined), “inactive”. The result for `C[C@H]1CN([C@@H](C)CO)C(=O)c2cccc(NC(=O)Nc3cccc4ccccc34)c2O[C@@H]1CN(C)C(=O)Nc1cccc2ccccc12` reads “inactive”.

With `CC1(C)C(C(=O)O)N2C(=O)CC2S1(=O)=O` (centres undefined), the growth inhibition call is “inactive”. Consider `CO[C@@H]1[C@@H](O[C@@H]2O[C@H](C)[C@@H](O[C@H]3C[C@@](C)(O)[C@@H](OC(=O)CC(C)C)[C@H](C)O3)[C@H](N(C)C)[C@H]2O)[C@@H](CC=O)C[C@@H](C)[C@@H](O)/C=C/C=C/CC(C)OC(=O)C[C@H]1OC(C)=O` (some centres undefined), for which the growth inhibition call is “inactive”.

`COc1cccc(S(=O)(=O)N(C)C[C@H]2OCc3cnnn3CCCC(=O)N([C@@H](C)CO)C[C@@H]2C)c1`: the growth inhibition call is “inactive”.

In the case of `O=C(C[C@H]1CC[C@@H]2[C@H](COC[C@H](O)CN2C(=O)Nc2ccc(C(F)(F)F)cc2)O1)NCCc1ccncc1`, the growth inhibition call was “active”. On to `C[C@H](CO)N1C[C@H](C)[C@@H](CN(C)Cc2ccc(Oc3ccccc3)cc2)Oc2ccc(NS(=O)(=O)c3cccs3)cc2C1=O`, for which the growth inhibition call is “inactive”. Regarding `COc1cc(C(=O)NS(=O)(=O)c2ccccc2C)ccc1Cc1cn(C)c2ccc(NC(=O)OC3CCCC3)cc12`, the growth inhibition call is “active”. The result for `O=C1NCC(=O)N2[C@@H]1C[C@@H](C(=O)O)[C@H]2c1ccc(O)cc1` reads “inactive”; that for `C[C@H](CO)N1C[C@H](C)[C@@H](CN(C)S(=O)(=O)c2cn(C)cn2)OCCCC[C@H](C)Oc2ccc(NS(=O)(=O)c3cn(C)cn3)cc2C1=O`, “inactive”; that for `CS(=O)(=O)N1C[C@@H](O)COC[C@H]2O[C@H](CC(=O)NCc3ccccc3)CC[C@@H]21`, “inactive”. For the compound `CCCCC/C=C/CCC(=O)N[C@H]1[C@H](Oc2c3cc4cc2Oc2ccc(cc2Cl)[C@@H](O[C@@H]2O[C@H](CO)[C@@H](O)[C@H](O)[C@H]2NC(C)=O)[C@@H]2NC(=O)[C@H](NC(=O)[C@@H]4NC(=O)[C@H]4NC(=O)[C@@H](Cc5ccc(c(Cl)c5)O3)NC(=O)[C@H](N)c3ccc(O)c(c3)Oc3cc(O)cc4c3)c3ccc(O)c(c3)-c3c(O[C@H]4O[C@H](CO)[C@@H](O)[C@H](O)[C@@H]4O)cc(O)cc3[C@@H](C(=O)O)NC2=O)O[C@H](CO)[C@@H](O)[C@@H]1O`, the growth inhibition call is “active”.

Turning to `C[C@@H]1CCCCO[C@H](CN(C)C(=O)Nc2ccc3c(c2)OCO3)[C@H](C)CN([C@H](C)CO)C(=O)c2cc(NS(=O)(=O)c3ccc(F)cc3)ccc2O1`, the growth inhibition call is “inactive”. As to `O=C(C[C@H]1CC[C@H]2[C@@H](COC[C@H](O)CN2C(=O)Nc2ccc(Cl)cc2)O1)NCCc1ccncc1`, the growth inhibition call is “inactive”. As for `Cn1c(=O)c2c(nc(NCCO)n2C)n(C)c1=O`, the growth inhibition call was “inactive”.

Turning to `C[C@@H]1CCCCO[C@@H](CN(C)Cc2ccc(C(=O)Nc3ccccc3N)cc2)[C@@H](C)CN([C@H](C)CO)C(=O)c2cc(NS(=O)(=O)c3ccc(F)cc3)ccc2O1`, the growth inhibition call was “inactive”. On to `O=C(N[C@H](c1ccc(F)cc1)c1ccc2ccccc2n1)C1CCN(CCOc2ccc(Cl)cc2Cl)CC1`, for which the growth inhibition call is “inactive”. As to `COC(=O)/C=C/c1cn([C@H]2OC[C@@H](CO)[C@@H]2O)c(=O)[nH]c1=O`, the growth inhibition call was “inactive”. The result for `Cc1ccc(S(=O)(=O)N(C)C[C@H]2OCCCC[C@H](C)Oc3ccc(NS(=O)(=O)c4ccc(Cl)cc4)cc3C(=O)N([C@H](C)CO)C[C@@H]2C)cc1` reads “inactive”; that for `O=C(N[C@@H](c1ccccc1)c1ccc2ccccc2n1)C1CCN(Cc2ccc(Oc3ccccc3)cc2)CC1`, “inactive”. Regarding `C[C@H](CO)N1C[C@H](C)[C@H](CN(C)C(=O)CCCN(C)C)OCCCC[C@H](C)Oc2ccc(NC(=O)Nc3ccc(C(F)(F)F)cc3)cc2C1=O`, the growth inhibition call is “inactive”. Regarding `C[C@H]1CCCC[C@]12NC(=O)NC2=O`, the growth inhibition call is “inactive”.

As for `C[C@H](CO)N1C[C@H](C)[C@H](CN(C)Cc2ccc(-c3ccccc3)cc2)Oc2c(NS(=O)(=O)c3ccc(F)cc3)cccc2C1=O`, the growth inhibition call is “inactive”. Take `O=C(C[C@@H]1CC[C@H]2[C@@H](COC[C@H](O)CN2S(=O)(=O)c2ccccc2)O1)N[C@H]1CCN(Cc2ccccc2)C1`: the growth inhibition call was “inactive”.

Take `COc1c(C)c2c(c(O)c1CC=C(C)CCC(=O)O)C(=O)OC2`: the growth inhibition call was “inactive”.

With `C[C@@H]1CN([C@@H](C)CO)C(=O)c2cc(NC(=O)CCC(F)(F)F)ccc2O[C@@H]1CN(C)Cc1ccc(Oc2ccccc2)cc1`, the growth inhibition call was “inactive”. The result for `C[C@H](CO)N1C[C@H](C)[C@@H](CN(C)C(=O)Nc2ccc(C(F)(F)F)cc2)Oc2ccc(NC(=O)CCC(F)(F)F)cc2C1=O` reads “active”. Take `C=CC1=C(C(=O)O)N2C(=O)[C@@H](NC(=O)/C(=N\O)c3csc(N)n3)[C@H]2SC1`: the growth inhibition call is “active”.

Regarding `C[C@H]1CN([C@@H](C)CO)C(=O)Cc2cc(NC(=O)CCN3CCOCC3)ccc2O[C@H]1CN(C)Cc1ccccc1`, the growth inhibition call is “inactive”. For `O=C(C[C@H]1CC[C@@H]2[C@H](COC[C@@H](O)CN2C(=O)Nc2cccc(Cl)c2)O1)NCCCN1CCOCC1`, the growth inhibition call was “active”. Next, `C[C@@H]1CCCCO[C@H](CN(C)Cc2ccc(C(F)(F)F)cc2)[C@@H](C)CN([C@@H](C)CO)C(=O)c2cc(NS(=O)(=O)c3cn(C)cn3)ccc2O1`: “inactive”.

For the compound `COc1cc2nc(N3CCCN(Cc4ccccc4)CC3)nc(Nc3ccc(F)c(Cl)c3)c2cc1OC`, the growth inhibition call is “inactive”. With `CN(C)CC#Cc1ccc([C@H]2[C@@H](CO)N3CCCCN(C(=O)CN(C)C)C[C@@H]23)cc1`, the growth inhibition call is “inactive”.

On to `CC(O)C1C(=O)N2C(C(=O)[O-])=C(SC3Cn4cnc[n+]4C3)C(C)C12` (centres undefined), for which the growth inhibition call was “inactive”.

Regarding `CNC[C@H]1OCCCC[C@@H](C)Oc2ccc(NC(=O)Nc3ccc(C(F)(F)F)cc3)cc2C(=O)N([C@H](C)CO)C[C@@H]1C`, the growth inhibition call was “inactive”. `CCCCc1ccc(CC(=O)O)cc1`: the growth inhibition call is “inactive”. As for `O=C(N[C@@H](c1ccc(F)cc1)c1ccc2ccccc2n1)C1CCN(CCOc2ccc(F)cc2)CC1`, the growth inhibition call was “active”. Next, `C[C@H](CO)N1C[C@H](C)[C@H](CN(C)S(=O)(=O)c2ccc(Oc3ccccc3)cc2)OCc2cnnn2CCCC1=O`: “inactive”; `C[C@@H]1CN([C@H](C)CO)C(=O)Cc2cc(NC(=O)CCC(F)(F)F)ccc2O[C@H]1CN(C)S(=O)(=O)c1cn(C)cn1`: “inactive”.

Take `CC(=O)N(C)C[C@@H]1Oc2ncc(C#CC(C)(C)O)cc2C(=O)N([C@@H](C)CO)C[C@@H]1C`: the growth inhibition call is “inactive”. For the compound `C[C@H]1CN([C@@H](C)CO)C(=O)CCCn2cc(nn2)CO[C@@H]1CN(C)C(=O)Nc1ccc(C(F)(F)F)cc1`, the growth inhibition call is “inactive”.

Regarding `CC(C)NC(=O)N(C)C[C@@H]1Oc2ccc(NC(=O)Nc3ccc4c(c3)OCO4)cc2CC(=O)N([C@@H](C)CO)C[C@H]1C`, the growth inhibition call is “inactive”.

With `CC(C)=CCCC1(C)C=Cc2c(O)c3c(c(CC=C(C)C)c2O1)OC12C(=CCCC1C(C)(C)OC2(CC=C(C)C(=O)O)C(=O)O)C3=O` (centres undefined), the growth inhibition call was “active”.

Turning to `CN(c1ncccc1CNc1nc(Nc2ccc3c(c2)CC(=O)N3)ncc1C(F)(F)F)S(C)(=O)=O`, the growth inhibition call is “inactive”.
